Compound activity: PubChem, National Center for Advancing Translational Sciences (NCATS)
A selection: hits, their analogues and other compounds. The true share with any hit is near 14%.
HCMV antiviral: inhibitors of human cytomegalovirus; HFF cells, HCMV-luciferase reporter, 72 h; stronger effect = lower value; activity change, negative = inhibition, % at 57.5 µM; 410,000 tested, 4.5% active; AID 1259415; in the data active = activity change below about -60%; inconclusive = no clear call, values can overlap the other calls; inactive = above about -39%
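HFF cells seeded 16 h at 37C, treated with compounds, infected with luciferase-reporter HCMV at MOI 1 PFU/cell; luciferase read at 72 h post infection, normalized to buffer-only and Salinomycin controls.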
Lassa entry inh: blocks Lassa virus binding to or entry into cells; 300,000 tested, 1.2% active; Lassa virus pseudotype entry inhibition, cell reporter; Potency, µM (top dose mostly 37.9 µM), without a hit: top-dose activity change, negative = inhibition, hits mostly inhibitors; calls by dose curve; tested in HEK293 cells; also: potency is read from the fitted curve at half-maximal effect; nearly all actives have a fitted effect of over 50% in size
MARV entry inh: Marburg virus entry inhibition; 300,000 tested, 1.8% active; AID 540276; Potency, µM (doses to about 37.8 µM), for the others: at the top dose activity change, negative = inhibition, usual class: inhibitors; Marburg virus pseudotyped entry inhibition, cell reporter; calls by dose curve; tested in HEK293 cells; also: potency is read from the fitted curve at half-maximal effect
Pf growth 96h: inhibits malaria parasite growth, 96 h. Potency, µM (doses to about 28.7 µM), for the others: at the highest dose activity change, negative = inhibition, most hits filed as inhibitors. P. falciparum luciferase reporter growth, 96 h. 320,000 tested, 6.9% active; also: potency is read from the fitted curve at half-maximal effect
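Two parasite generations (96 h, 37 C, 5% CO2) of compound exposure in infected erythrocytes (0.05% parasitemia, 2% hematocrit). Luciferase-reporter P. falciparum; decreased luminescence indicates inhibited growth, aimed at apicoplast-acting delayed death.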
HCV inh: inhibitors of hepatitis C virus infection; Huh7.5.1 HCVcc-Cre infection, luciferase reporter, 44 h; Potency, µM (highest dose often 41.8 µM), without a hit: at the highest dose activity change, negative = inhibition, actives largely listed as inhibitors; 340,000 tested, 3.4% active; AID 651820; also: potency is read from the fitted curve at half-maximal effect
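Luciferase read-out (15 sec integration) after a 15 min room-temperature substrate step quantifies HCVcc-Cre infection. Cells, 1,000 per well, had compound added 4 h post-plating, then virus at ~0.5 moi, and were cultured 44 h.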
Pf growth 48h: P. falciparum growth inhibition at 48 hours (one generation). Potency, µM (doses to about 28.7 µM), without a hit: at the highest dose activity change, negative = inhibition, most hits filed as inhibitors. P. falciparum luciferase growth in erythrocytes, 48 h. AID 504832. 310,000 tested, 5.9% active; also: potency is read from the fitted curve at half-maximal effect
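Growth was read as firefly luciferase luminescence after a 48 h, 37 C, 5% CO2 exposure of compounds to reporter-bearing P. falciparum cultures (0.1% parasitemia, 2% hematocrit final) in Albumax-supplemented RPMI 1640.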
* = called active by the depositor; ? = inconclusive; . = no result shown; [ ] = remark or other dose. Unless noted, calls follow the shape of the dose curve; as a rule, active = well fitted inhibition curve with a large enough effect; inconclusive = small, poorly fitted or top-dose-only effect, or another doubt; inactive = no such curve, though single readings can be large or run the other way. % is scaled to controls: 0 for no effect and ±100 for the full control effect.

SMILES | HCMV antiviral | Lassa entry inh | MARV entry inh | Pf growth 96h | HCV inh | Pf growth 48h
O=C(NC1CCCCC1)c1ccc(-c2cccc([N+](=O)[O-])c2)o1 | -69* | . | . | ? | ? | 2%
Cn1c(-c2ccc(F)cc2)cnc1NCc1ccccc1 | -1 | 9% | 23µM* | ? | -2% | 20%
CCO[C@H]1OC(C(=O)NC2CC2)=C[C@@H](c2ccc3c(c2)OCO3)[C@@H]1CCCO | 15 | . | . | -18% | 7% | -4%
OC1(c2ccccc2)CCNC2CCCCC21 (stereo not drawn) | -18 | -2%[46.1 µM] | ? | 10µM* | -2% | 30%
CCOC(=O)c1c(NC(=O)CSc2cn(CCNC(=O)c3c(F)cccc3F)c3ccccc23)sc2c1CCCC2 | -5 | -22%[46.1 µM] | -3%[46.1 µM] | . | . | .
Clc1cccc(OCCCn2ccnc2)c1 | -33 | . | . | ? | 7% | -9%
COCCNC(=O)C1(C)CCCN(C(=O)c2ccccc2OC)C1 (stereo not drawn) | 12 | . | . | . | . | .
CCOC(=O)C1(C)CCN1C(=O)c1ccccc1Br (stereo not drawn) | -4 | . | . | . | . | .
COc1ccc(CNc2cc(C)nc3ccc(OC)cc23)cc1 | -14 | . | ? | -21% | 14µM* | ?
O=c1oc2c(CN3CCCCC3)c(O)ccc2cc1-c1nc2ccccc2[nH]1 | 29 | 2% | 5% | 10µM* | 11% | ?
Cc1ccc(NC(=S)NCCSc2ccc(Cl)cc2)c(C)c1 | -84* | 0% | -29% | 37% | ? | ?
COC(=O)C1=C(c2cccc(OC)c2OC)C[C@@H]2CC[C@H]1N2C(=O)NCCO | -3 | . | . | . | 3% | .
Nc1nc(Cl)c(C=O)c(N2CCCCC2)n1 | ? | ? | -1%[46.1 µM] | -13% | 10µM* | ?
Cn1cc(-c2cc3cnc(Nc4cccc(NS(C)(=O)=O)c4)cc3n2Cc2ccccc2)cn1 | -88* | . | . | . | . | .
Cc1ccc(OCC(=O)c2cc(C)n(-c3ccccc3)c2C)c([N+](=O)[O-])n1 | -99* | ? | ? | 28% | ? | 33%
NC(=S)NS(=O)(=O)c1ccc(N)cc1 | . | . | . | -6% | . | -2%
O=C(NCC1CCCO1)C(=Cc1cccc([N+](=O)[O-])c1)C(=O)NCC1CCCO1 (stereo not drawn) | -99* | ? | 12µM* | 13µM* | ? | ?
O=[N+]([O-])c1cc([As](=O)(O)c2ccc(O)c([N+](=O)[O-])c2)ccc1O | -16 | -1%[46.1 µM] | ? | 2.9µM* | 17% | 4.7µM*
C[C@@H]1CN([C@@H](C)CO)C(=O)CCCn2cc(nn2)CO[C@H]1CN(C)C(=O)Nc1ccc2c(c1)OCCO2 | 36 | . | . | . | . | .
Cn1cnc(S(=O)(=O)N2CCC(C(=O)Nc3ccc(F)cc3F)CC2)c1 | -19 | 4%[46.1 µM] | . | . | . | .
COCCn1c(SCC(=O)Nc2cc(Cl)ccc2OC)nc2c([nH]c3ccccc32)c1=O | 37 | -5%[46.1 µM] | . | . | . | .
COc1cccc2sc(NNC(=O)COc3ccccc3)nc12 | 2 | 1% | 2% | -41%[1.15 µM] | ? | -6%
COc1cc2c3nnc(-c4ccc(F)cc4)c-3cn(Cc3cccc(C)c3)c2cc1OC | ? | . | . | 0.47µM* | 7% | 0.59µM*
COc1ccc2c(c1)C(=O)CCC2c1ccccc1 (stereo not drawn) | 24 | -13%[46.1 µM] | -10%[46.1 µM] | 5.2µM* | -3% | -9%
CCOc1ccc(NC(=O)C2CCN(S(=O)(=O)c3c(C)noc3/C=C/c3c(C)cc(C)cc3C)CC2)cc1 | ? | 6%[46.1 µM] | . | . | . | .
SMILES | HCMV antiviral | Lassa entry inh | MARV entry inh | Pf growth 96h | HCV inh | Pf growth 48h
CCN1CCN(S(=O)(=O)c2ccc(Cl)c(C(=O)Oc3ccc(CC(=O)OC)cc3)c2)CC1 | 0 | -3% | ? | . | 3% | .
COc1ccccc1/C=N/NC(=O)c1cc2c(ccc3ccccc32)o1 | -12 | ? | ? | 2% | -18% | 0%
O=C(Cc1ccc(Cl)cc1)Nc1ccc(CN2CCCCC2)cc1 | -13 | 20%[46.1 µM] | ? | 12µM* | ? | ?
O=C1C(=O)N(CCS(=O)(=O)c2ccccc2)c2ccc(F)cc21 | ? | . | . | 9.3µM* | 5% | ?
Cc1cccc(C)c1NC(=O)CCSc1nc(-c2ccc3c(c2)OCO3)cc(C(F)(F)F)n1 | -24 | 5%[46.1 µM] | -6%[46.1 µM] | . | . | .
CC1CN(C(=O)c2ccc3c(c2)OCO3)CC(C)O1 (stereo not drawn) | 37 | 4% | 2% | -16% | -9% | .
C=CCN1CCN(C(=O)c2c(-c3ccccc3)noc2C)CC1 | 71 | -11%[46.1 µM] | -2%[46.1 µM] | -25% | 4% | -7%
CSc1ncc(C(C)=O)c(C)n1 | -7 | . | . | 37% | 16% | -6%
COc1cc(O)cc(/C=C/c2ccccc2)c1 | -1 | ? | -17%[46.1 µM] | . | ? | .
Cc1ccccc1Cn1c2ccccc2c2cnn(CC(=O)NCCCc3ccccc3)c(=O)c21 | -81* | -23%[46.1 µM] | 24%[46.1 µM] | . | . | .
Clc1cccc(N2Cc3cc(-c4ccccc4)ccc3-n3nncc3C2)c1 | -108* | . | . | . | . | .
CCOc1ccc(NC(=O)CSc2ncn[nH]2)cc1 | 37 | -7%[46.1 µM] | 4%[46.1 µM] | 12µM* | -6% | 24%
CCCCn1c(=O)c(C(=O)NCc2ccc(Cl)cc2)c(O)c2ccccc21 | 4 | -25%[46.1 µM] | ? | ? | ? | ?
COc1ccc(Cn2c(=O)c3ccccc3n3c(-c4ccc(C)cc4)nnc23)cc1 | 12 | -4%[46.1 µM] | ? | . | . | .
CCOC(=O)c1c(N2C(=O)CC(Sc3ccccc3C(=O)O)C2=O)sc(C)c1C (stereo not drawn) | ? | . | . | 53% | 3% | 2.3µM*
CCC(=O)NC(c1ccco1)c1cc(Cl)c2cccnc2c1OC (stereo not drawn) | -4 | . | . | ? | . | ?
O=C(/C=C/c1ccccc1)c1c[nH]c2ccccc12 | 18 | . | . | 19% | 0% | 228%
COc1ccc(S(=O)(=O)N(C)C)cc1NC(=O)CSC(C)C(=O)Nc1cc(C)on1 (stereo not drawn) | 6 | . | . | ? | 10% | -10%
COc1ccccc1NC(=O)CN(C)S(=O)(=O)c1ccc2c(c1)c(=O)n(C)c(=O)n2C | -4 | 6%[46.1 µM] | -3%[46.1 µM] | . | . | .
CCCCN(Cc1ccco1)S(=O)(=O)c1csc(C(N)=O)c1 | -3 | . | . | 9.3µM* | 8% | 16%
COc1ccc(-c2oc3c(OC)c(OC)c(OC)c(O)c3c(=O)c2OC)cc1OC | ? | . | . | 3.3µM* | 10µM* | ?
Clc1cccc(N2Cc3cc(N4CCOCC4)ccc3-n3nncc3C2)c1 | -19 | . | . | . | . | .
O=C(c1ccc(S(=O)(=O)N2CCCCC2)cc1)N1CCN(CCN2C(=O)c3cccc4cccc(c34)C2=O)CC1 | ? | 4% | ? | 3.3µM* | ? | ?
Cc1cccc(N2CCN(C(=O)CCC(=O)N3Cc4ccccc4Oc4ncccc43)CC2)c1C | -94* | ? | ? | ? | ? | ?
CCc1cccc(C)c1NC(=O)CCCSc1nc2ccccc2s1 | -30 | 0% | -21% | ? | ? | ?
